The supplement of paper PMC10849652
Of roughly 7,900 targets only a part is listed; those with a hit were picked by preference. About 0.6% of all pairs of compound and target were hits. Unmarked numbers belong to inactive results.

What was measured:
Test in all cases: log2 fold change, soluble protein after heating vs DMSO (PISA); higher = thermal stabilisation; K562 cells, 10 uM, 30 min; active = over 0.2 and 3.5 SD of the protein, either way, in both replicates (recomputed)
[1] = compound: COC1=CC=C(C=C1)CN2C=CC3=C2C=C(C=C3)C(=O)NO
Outline: (§1)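 Thermal stability values are relative to control samples and come from duplicates. They are expressed as log2 fold changes. For measurement, K562 cells (2×10^6 cells/mL) received 10 μM compound for 30 min, and aliquots were heated for 3 min over 48°C-58°C, pooled, and extracted at 4°C in PBS with 0.5% NP-40. Soluble protein, the supernatant after 21,000xg for 90 min, was quantified by TMTpro 16plex LC-MS/MS with equalised channel sums.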

filanesib = compound: CON(C)C(=O)N1N=C(c2cc(F)ccc2F)S[C@@]1(CCCN)c1ccccc1 [filanesib]
Outline: as §1

zotarolimus = compound: CO[C@H]1C[C@@H]2CC[C@@H](C)[C@@](O)(O2)C(=O)C(=O)N2CCCC[C@H]2C(=O)O[C@H]([C@H](C)C[C@@H]2CC[C@H](n3cnnn3)[C@H](OC)C2)CC(=O)[C@H](C)/C=C(\C)[C@@H](O)[C@@H](OC)C(=O)[C@H](C)C[C@H](C)/C=C/C=C/C=C/1C [zotarolimus]
Outline: as §1

idasanutlin = compound: COc1cc(C(=O)O)ccc1NC(=O)[C@@H]1N[C@@H](CC(C)(C)C)[C@](C#N)(c2ccc(Cl)cc2F)[C@H]1c1cccc(Cl)c1F [idasanutlin]
Outline: as §1

alisertib = compound: COc1cc(Nc2ncc3c(n2)-c2ccc(Cl)cc2C(c2c(F)cccc2OC)=NC3)ccc1C(=O)O [alisertib]
Outline: as §1

[2] = compound: COc1cc2nc(-c3cc(F)ccc3O)nc(N[C@@H]3CNC[C@H]3C(C)(C)O)c2cc1OC
Outline: as §1

gefitinib = compound: COc1cc2ncnc(Nc3ccc(F)c(Cl)c3)c2cc1OCCCN1CCOCC1 [gefitinib]
Outline: as §1

[3] = compound: COc1cccc2cc(-c3nc([C@H]4CC[C@H](C(=O)O)CC4)n4ncnc(N)c34)[nH]c12
Outline: as §1

lapatinib = compound: CS(=O)(=O)CCNCc1ccc(-c2ccc3ncnc(Nc4ccc(OCc5cccc(F)c5)c(Cl)c4)c3c2)o1 [lapatinib]
Outline: as §1

pictilisib = compound: CS(=O)(=O)N1CCN(Cc2cc3nc(-c4cccc5[nH]ncc45)nc(N4CCOCC4)c3s2)CC1 [pictilisib]
Outline: as §1

[4] = compound: CS(=O)(=O)c1ccc(-c2cnc(N)c(C(=O)Nc3ccccc3)n2)cc1
Outline: as §1

crizotinib = compound: C[C@@H](Oc1cc(-c2cnn(C3CCNCC3)c2)cnc1N)c1c(Cl)ccc(F)c1Cl [crizotinib]
Outline: as §1

[5] = compound: C[C@@H]1COCCN1C2=NC(=NC(=C2)C3(CC3)S(=O)(=O)C)C4=C5C=CNC5=CC=C4
Outline: as §1

[6] = compound: C[C@H](C1=CC=C(C=C1)C(=O)NC2=C3C=CNC3=NC=C2)N
Outline: as §1

duvelisib = compound: C[C@H](Nc1ncnc2nc[nH]c12)c1cc2cccc(Cl)c2c(=O)n1-c1ccccc1 [duvelisib]
Outline: as §1

gandotinib = compound: Cc1cc(Nc2cc(CN3CCOCC3)c3nc(C)c(Cc4ccc(Cl)cc4F)n3n2)n[nH]1 [gandotinib]
Outline: as §1

tozasertib = compound: Cc1cc(Nc2cc(N3CCN(C)CC3)nc(Sc3ccc(NC(=O)C4CC4)cc3)n2)n[nH]1 [tozasertib]
Outline: as §1

[7] = compound: Cc1cc(SCc2sc(-c3ccc(C(F)(F)F)cc3)nc2C)ccc1OCC(=O)O
Outline: as §1

doramapimod = compound: Cc1ccc(-n2nc(C(C)(C)C)cc2NC(=O)Nc2ccc(OCCN3CCOCC3)c3ccccc23)cc1 [doramapimod]
Outline: as §1

ispinesib = compound: Cc1ccc(C(=O)N(CCCN)[C@@H](c2nc3cc(Cl)ccc3c(=O)n2Cc2ccccc2)C(C)C)cc1 [ispinesib]
Outline: as §1

UniProt Q9Y478, sequence (Q9Y478 whole entry, looked up): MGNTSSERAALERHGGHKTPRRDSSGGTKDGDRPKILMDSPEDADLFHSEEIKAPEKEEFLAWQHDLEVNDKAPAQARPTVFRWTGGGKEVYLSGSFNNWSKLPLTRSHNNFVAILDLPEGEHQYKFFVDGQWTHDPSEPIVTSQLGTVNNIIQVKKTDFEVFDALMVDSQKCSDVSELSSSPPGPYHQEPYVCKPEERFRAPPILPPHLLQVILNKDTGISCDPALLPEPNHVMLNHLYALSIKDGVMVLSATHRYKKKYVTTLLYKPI
UniProt Q00577, sequence (Q00577 whole entry, looked up): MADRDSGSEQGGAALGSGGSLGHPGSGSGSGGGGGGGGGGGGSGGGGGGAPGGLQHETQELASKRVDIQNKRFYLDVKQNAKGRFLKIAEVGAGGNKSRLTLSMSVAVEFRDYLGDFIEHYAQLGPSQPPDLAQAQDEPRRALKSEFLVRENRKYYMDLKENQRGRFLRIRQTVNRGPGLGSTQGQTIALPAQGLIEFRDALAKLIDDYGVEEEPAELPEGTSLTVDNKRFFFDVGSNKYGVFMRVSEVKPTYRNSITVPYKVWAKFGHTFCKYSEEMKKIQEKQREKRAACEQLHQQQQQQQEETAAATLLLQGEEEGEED
UniProt P07205, sequence (P07205 whole entry, looked up): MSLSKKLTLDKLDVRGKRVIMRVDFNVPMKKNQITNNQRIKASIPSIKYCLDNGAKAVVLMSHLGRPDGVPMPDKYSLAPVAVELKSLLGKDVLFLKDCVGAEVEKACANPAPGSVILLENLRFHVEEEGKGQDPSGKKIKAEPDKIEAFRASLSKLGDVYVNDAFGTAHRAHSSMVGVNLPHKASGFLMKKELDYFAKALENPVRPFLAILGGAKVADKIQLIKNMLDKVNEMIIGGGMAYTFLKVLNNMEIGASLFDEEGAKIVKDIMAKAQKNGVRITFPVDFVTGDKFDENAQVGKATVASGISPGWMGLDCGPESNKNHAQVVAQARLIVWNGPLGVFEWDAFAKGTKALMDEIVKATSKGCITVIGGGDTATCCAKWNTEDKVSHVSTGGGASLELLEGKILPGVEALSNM
UniProt Q13362, sequence (Q13362 whole entry, looked up): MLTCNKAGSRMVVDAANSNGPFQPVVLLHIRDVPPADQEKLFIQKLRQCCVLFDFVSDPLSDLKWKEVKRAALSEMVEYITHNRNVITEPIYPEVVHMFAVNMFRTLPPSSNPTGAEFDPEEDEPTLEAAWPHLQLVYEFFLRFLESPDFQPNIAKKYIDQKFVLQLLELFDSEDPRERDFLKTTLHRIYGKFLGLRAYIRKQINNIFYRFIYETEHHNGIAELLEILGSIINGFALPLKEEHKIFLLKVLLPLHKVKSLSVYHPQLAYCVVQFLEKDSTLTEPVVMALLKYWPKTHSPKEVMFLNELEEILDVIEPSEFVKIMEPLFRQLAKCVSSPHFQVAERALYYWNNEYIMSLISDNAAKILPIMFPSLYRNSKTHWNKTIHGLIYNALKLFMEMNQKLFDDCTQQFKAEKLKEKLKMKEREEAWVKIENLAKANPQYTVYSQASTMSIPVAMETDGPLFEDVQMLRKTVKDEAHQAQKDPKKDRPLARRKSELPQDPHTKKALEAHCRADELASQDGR
UniProt P49585, sequence (P49585 whole entry, looked up): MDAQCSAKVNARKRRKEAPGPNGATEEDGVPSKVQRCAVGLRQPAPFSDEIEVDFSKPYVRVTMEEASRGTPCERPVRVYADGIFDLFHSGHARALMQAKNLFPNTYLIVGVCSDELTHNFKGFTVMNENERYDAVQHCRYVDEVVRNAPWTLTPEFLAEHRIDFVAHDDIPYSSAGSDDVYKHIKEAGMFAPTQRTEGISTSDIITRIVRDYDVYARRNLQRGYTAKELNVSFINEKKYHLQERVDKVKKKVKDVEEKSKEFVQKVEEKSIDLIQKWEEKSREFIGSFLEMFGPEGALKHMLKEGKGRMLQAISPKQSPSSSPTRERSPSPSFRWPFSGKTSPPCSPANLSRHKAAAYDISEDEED
UniProt Q9Y3C6, sequence (Q9Y3C6 whole entry, looked up): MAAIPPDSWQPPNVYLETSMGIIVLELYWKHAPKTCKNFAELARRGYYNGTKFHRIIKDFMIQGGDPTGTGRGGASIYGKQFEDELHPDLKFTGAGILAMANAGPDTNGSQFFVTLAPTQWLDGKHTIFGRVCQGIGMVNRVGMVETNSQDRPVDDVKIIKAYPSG
UniProt Q8NAV1, sequence (Q8NAV1 whole entry, looked up): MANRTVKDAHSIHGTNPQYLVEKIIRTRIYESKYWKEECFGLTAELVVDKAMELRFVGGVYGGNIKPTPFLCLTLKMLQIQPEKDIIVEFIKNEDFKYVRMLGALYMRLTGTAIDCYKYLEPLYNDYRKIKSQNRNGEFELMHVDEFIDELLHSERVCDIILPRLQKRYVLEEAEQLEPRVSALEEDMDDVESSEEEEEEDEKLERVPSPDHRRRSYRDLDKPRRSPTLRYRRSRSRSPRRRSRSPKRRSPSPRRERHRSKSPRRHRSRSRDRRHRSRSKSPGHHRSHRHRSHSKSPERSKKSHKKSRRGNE
UniProt P11498, sequence (P11498 whole entry, looked up): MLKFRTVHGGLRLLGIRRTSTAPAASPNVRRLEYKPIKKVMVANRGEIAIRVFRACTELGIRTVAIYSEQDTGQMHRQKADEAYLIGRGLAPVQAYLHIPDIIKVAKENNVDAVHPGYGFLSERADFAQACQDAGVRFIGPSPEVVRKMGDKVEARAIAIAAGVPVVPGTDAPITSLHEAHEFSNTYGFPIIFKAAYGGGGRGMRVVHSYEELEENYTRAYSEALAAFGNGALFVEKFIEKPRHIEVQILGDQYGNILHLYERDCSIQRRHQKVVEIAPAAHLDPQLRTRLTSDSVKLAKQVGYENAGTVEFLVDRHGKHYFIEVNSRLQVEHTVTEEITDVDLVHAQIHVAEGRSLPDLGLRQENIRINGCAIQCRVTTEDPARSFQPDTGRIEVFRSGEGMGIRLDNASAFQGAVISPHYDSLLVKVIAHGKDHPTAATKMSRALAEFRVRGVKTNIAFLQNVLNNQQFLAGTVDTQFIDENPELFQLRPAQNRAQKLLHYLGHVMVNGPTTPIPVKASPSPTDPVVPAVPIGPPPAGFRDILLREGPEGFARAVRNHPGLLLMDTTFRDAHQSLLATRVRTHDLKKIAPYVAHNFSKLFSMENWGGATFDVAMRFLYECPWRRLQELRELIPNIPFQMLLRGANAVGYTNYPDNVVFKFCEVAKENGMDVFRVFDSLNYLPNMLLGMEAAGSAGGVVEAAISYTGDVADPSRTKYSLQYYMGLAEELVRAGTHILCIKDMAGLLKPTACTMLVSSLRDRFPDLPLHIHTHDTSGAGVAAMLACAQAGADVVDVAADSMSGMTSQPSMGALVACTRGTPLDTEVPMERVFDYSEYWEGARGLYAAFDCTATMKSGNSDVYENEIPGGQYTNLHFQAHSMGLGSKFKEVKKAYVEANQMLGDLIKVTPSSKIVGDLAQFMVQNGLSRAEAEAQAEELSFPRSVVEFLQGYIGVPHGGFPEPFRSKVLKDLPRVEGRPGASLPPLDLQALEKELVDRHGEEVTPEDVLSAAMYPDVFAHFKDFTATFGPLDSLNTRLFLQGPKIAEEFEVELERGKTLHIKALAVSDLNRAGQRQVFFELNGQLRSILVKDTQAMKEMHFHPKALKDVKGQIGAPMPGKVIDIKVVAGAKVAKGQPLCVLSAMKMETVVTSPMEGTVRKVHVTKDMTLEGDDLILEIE
UniProt O15162, sequence (O15162 whole entry, looked up): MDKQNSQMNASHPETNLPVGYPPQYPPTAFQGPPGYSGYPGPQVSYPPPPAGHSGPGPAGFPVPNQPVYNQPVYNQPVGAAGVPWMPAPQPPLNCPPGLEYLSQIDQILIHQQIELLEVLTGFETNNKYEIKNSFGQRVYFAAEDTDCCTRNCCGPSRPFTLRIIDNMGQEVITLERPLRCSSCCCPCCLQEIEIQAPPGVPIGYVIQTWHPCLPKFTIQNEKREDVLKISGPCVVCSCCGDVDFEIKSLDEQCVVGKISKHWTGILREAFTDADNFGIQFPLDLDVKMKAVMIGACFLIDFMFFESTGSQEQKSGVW
UniProt Q9Y2Y1, sequence (Q9Y2Y1 whole entry, looked up): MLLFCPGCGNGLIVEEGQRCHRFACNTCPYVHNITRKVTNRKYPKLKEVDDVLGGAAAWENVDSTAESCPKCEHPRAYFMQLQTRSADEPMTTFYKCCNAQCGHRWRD
UniProt Q86T03, sequence (Q86T03 whole entry, looked up): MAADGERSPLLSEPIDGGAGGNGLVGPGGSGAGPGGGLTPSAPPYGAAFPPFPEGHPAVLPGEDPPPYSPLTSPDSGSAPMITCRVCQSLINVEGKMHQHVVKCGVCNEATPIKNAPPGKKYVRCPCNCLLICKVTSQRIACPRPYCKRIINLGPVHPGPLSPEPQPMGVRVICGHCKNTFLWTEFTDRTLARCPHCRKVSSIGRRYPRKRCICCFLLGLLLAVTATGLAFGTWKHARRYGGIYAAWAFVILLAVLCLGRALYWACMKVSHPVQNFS
UniProt O43741, sequence (O43741 whole entry, looked up): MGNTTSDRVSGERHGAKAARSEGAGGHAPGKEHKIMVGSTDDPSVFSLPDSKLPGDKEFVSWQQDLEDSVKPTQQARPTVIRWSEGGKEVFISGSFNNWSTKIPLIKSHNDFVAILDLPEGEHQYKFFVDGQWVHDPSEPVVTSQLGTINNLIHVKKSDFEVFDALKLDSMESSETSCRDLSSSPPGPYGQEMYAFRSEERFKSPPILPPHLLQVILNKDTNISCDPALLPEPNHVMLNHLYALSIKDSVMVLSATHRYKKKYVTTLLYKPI

Target	log2 fold change [1]	log2 fold change (filanesib)	log2 fold change (zotarolimus)	log2 fold change (idasanutlin)	log2 fold change (alisertib)	log2 fold change [2]	log2 fold change (gefitinib)	log2 fold change [3]	log2 fold change (lapatinib)	log2 fold change (pictilisib)	log2 fold change [4]	log2 fold change (crizotinib)	log2 fold change [5]	log2 fold change [6]	log2 fold change (duvelisib)	log2 fold change (gandotinib)	log2 fold change (tozasertib)	log2 fold change [7]	log2 fold change (doramapimod)	log2 fold change (ispinesib)
PPP2R5E (UniProt Q16537)	-0.044	-0.056	-0.009	-0.191	-0.024	0.205	0.002	0.033	-0.024	-0.118	-0.024	-0.15	0.037	0.105	0.078	0.167	-0.072	0.015	-0.01	-0.024
PIK3C3 (UniProt Q8NEB9)	0.049	0.221	0.016	-0.055	0.011	0.172	0.062	0.007	0.021	0.094	0.147	-0.037	-0.125	0.06	0.258 (active)	0.164	0.012	-0.008	0.127	-0.101
PPP2R5C isoform 5 (UniProt Q13362)	0.022	-0.126	0.031	-0.137	-0.11	0.082	-0.018	-0.012	0	0.111	-0.054	-0.071	0.023	-0.05	0.009	-0.024	-0.019	0.069	-0.043	0.007
PIP4P1 isoform 2 (UniProt Q86T03)	0.089	-0.32 (active)	0.004	0.002	0.032	-0.072	-0.018	-0.058	0.06	-0.061	0.021	-0.395 (active)	-0.123	0.086	-0.085	0.107	0.021	-0.048	-0.025	-0.353 (active)
PIP4K2B (UniProt P78356)	0.028	-0.146	0.025	-0.104	-0.045	0.379 (active)	0.035	0.207	-0.026	0.022	0.63 (active)	-0.01	0.048	-0.072	0.028	-0.031	-0.025	-0.009	-0.055	-0.007
PSMC3 (UniProt P17980)	-0.035	0.043	0.001	0.045	-0.056	-0.015	-0.045	-0.038	0.047	0.013	0.002	0.012	-0.098	0.067	-0.048	0.027	0.024	0.011	0.017	-0.024
PRKAB1 (UniProt Q9Y478)	0.024	-0.022	0.07	-0.223	-0.105	-0.034	-0.024	0.05	-0.049	-0.063	0.013	-0.252 (active)	0.029	-0.063	0.01	-0.057	-0.013	0.069	0.013	-0.013
POLR3K (UniProt Q9Y2Y1)	-0.078	-0.03	-0.063	0.006	-0.156	0.01	-0.023	0.044	0.057	-0.04	-0.026	0.015	0.035	-0.027	0.067	0.066	-0.011	-0.059	0.038	-0.075
PC (UniProt P11498)	0.05	0.08	-0.04	-0.372 (active)	-0.039	0.14	0.024	0.014	-0.011	0.09	0.033	0.103	0.199	0.167	0.01	-0.143	-0.048	0.024	0.008	0.186
PLSCR1 (UniProt O15162)	-0.017	0.01	-0.012	0.033	-0.006	-0.046	0.016	0.145	0.051	0.037	0.079	0.017	0.101	-0.024	0.037	-0.096	-0.075	-0.017	0.042	-0.619 (active)
PGK2 (UniProt P07205)	0.016	-0.003	-0.029	0.001	0.08	0.14	0.068	0.001	-0.093	0.041	0.016	0.029	0.075	-0.002	0.062	0.078	-0.033	-0.093	-0.109	0.024
PRPF38A (UniProt Q8NAV1)	-0.113	0.046	-0.014	0.035	-0.033	0.041	0.009	0.002	-0.035	0.085	-0.029	0.018	0.017	0.009	0.037	-0.042	-0.071	0.017	0.006	-0.024
PURA (UniProt Q00577)	-0.336	0.277	-0.093	0.179	-0.106	-0.052	-0.024	-0.113	0.104	-0.071	-0.064	0.03	-0.44	0.287	-0.165	0.334	0.069	-0.012	0.063	-0.143
PRKAB2 (UniProt O43741)	0.038	-0.167	0.109	0.14	0.053	-0.074	0.004	0.057	0.131	0.111	-0.08	-0.245	0.021	-0.231	-0.154	-0.484 (active)	0.044	0.051	-0.041	0.143
PPIL1 (UniProt Q9Y3C6)	-0.079	0.05	-0.008	-0.015	-0.078	0.12	-0.023	-0.017	-0.051	-0.028	-0.029	0.038	0.018	0.012	0	0.045	-0.01	0.014	0.031	-0.089
PCYT1A (UniProt P49585)	0.006	-0.005	0.035	-0.015	0.025	-0.05	-0.012	-0.037	0.018	0.03	-0.031	-0.032	0.092	-0.097	0.081	-0.148	0.072	0.094	-0.008	0.003
